# Measured values: paper PMC12670160, “A drug-repurposing screen of FDA- and EMA-approved drugs identifies two NF-κB inhibitors active against eumycetoma” (Journal of Antimicrobial Chemotherapy, 2025)
# Where a name gives a salt, the structure may show the parent alone. Read-outs that look alike come from different tables or passages of the source. Screen size: about 5,300 compounds; about 130 (2.5%) showed an effect of 50% or more. The sample as a whole holds a higher share of strong results than the screen did. Peptide text beside a SMILES is read from it. * marks the point of attachment. PhAc = O=C(Cc1ccccc1)*
# Test system: M. mycetomatis strain mm55
# Conditions: primary screen, metabolic activity vs growth control, 96 h, 2 µM, inhibitor
# [1] = Madurella mycetomatis metabolic activity at 2µM (%)
smiles,measurement,setting,value
"CCOC(=O)[C@H](CCc1ccccc1)N[C@@H](C)C(=O)N1CCC[C@H]1C(=O)O [ONC0000561, enalapril maleate]",% viability,,109.8%
"O=C(CCCN1CCC(n2c(O)nc3ccccc32)CC1)c1ccc(F)cc1 [ONC0002014, benperidol]",% viability,,79.93%
"CCCCCCCCCCCCCCCC(=O)OC1C(SC)OC(C(NC(=O)C2CC(CCC)CN2C)C(C)Cl)C(O)C1O (stereo not shown) [ONC0004643, clindamycin palmitate hcl]",% viability,,84.71%
"CCCC[P+](CCCC)(CCCC)Cc1ccc(NC(=O)[C@H](Cc2ccc3ccccc3c2)N=C(NC2CCCCC2)NC2CCCCC2)cc1 [ONC0000223, win64338]",% viability,,62.1%
"CSc1ccccc1Nc1nc(N2CCNCC2)nc2c(NCC3CC3)ncnc12.Cl [ONC0001097, khkin1 hydrochloride]",% viability,,76.94%
"CC(C)=CCC/C(C)=C/CC/C(C)=C/C=C/C(C)=C/C(=O)O [ONC0000885, peretinoin]",% viability,,65.8%
"Nc1ncnc2c1ncn2[C@@H]1O[C@H](CO)C[C@H]1O [ONC0003004, cordycepin]",% viability,,108%
"CC(=O)O[C@@H]1CC[C@@]2(C)[C@@H](CC[C@]3(C)[C@@H]2C(=O)C=C2[C@@H]4[C@@H](C)[C@H](C)CC[C@]4(C)CC[C@]23C)[C@@]1(C)C(=O)O [ONC0002083, akba]",% viability,,67.6%
"CC1(C)[C@@H](OC(=O)CCC(=O)O)CC[C@]2(C)[C@H]3C(=O)C=C4[C@@H]5C[C@@](C)(C(=O)O)CC[C@]5(C)CC[C@@]4(C)[C@]3(C)CC[C@@H]12 [ONC0000604, carbenoxolone sodium]",% viability,,49.18%
"Nc1ncnc2c1ncn2[C@H]1CC[C@@H](CO)O1 [ONC0003689, 23dideoxyadenosine]",% viability,,49.81%
"O=P(O)(O)C(O)(Cc1cnc2ccccn12)P(=O)(O)O [ONC0000278, minodronic acid hydrate]",% viability,,88.21%
CC[C@@H]([C@H](C)O)n1ncn(-c2ccc(N3CCN(c4ccc(OC[C@@H]5CO[C@@](Cn6cncn6)(c6ccc(F)cc6F)C5)cc4)CC3)cc2)c1=O [Posaconazole],% viability,,0.7626%
"CCN(CC)CCN1C(=O)C(=Cc2ccc(OC)cc2)Nc2ccccc21 [ONC0005609, caroverine]",% viability,,42.25%
"CCN1CCC(n2cc(CNc3cc(Cl)c4ncc(C#N)c(Nc5ccc(F)c(Cl)c5)c4c3)nn2)CC1 [ONC0002075, cot inhibitor2]",% viability,,82.04%
"N#Cc1cnc2c(Cl)cc(NCc3cn(CCN4CCCCCC4)nn3)cc2c1Nc1ccc(F)c(Cl)c1 [ONC0000779, cot inhibitor1]",% viability,,49.03%
"CC(=O)N(O)[C@@H]1c2cc(C#N)ccc2OC(C)(C)[C@H]1O [ONC0004430, y26763]",% viability,,123.9%
"N#Cc1cnc2cnc(NCc3cccnc3)cc2c1Nc1ccc(F)c(Cl)c1 [ONC0001337, tcs7006]",% viability,,78.74%
"CC(C)c1ccc2c(c1)CC[C@H]1[C@](C)(CN)CCC[C@]21C [ONC0000210, lylamine]",% viability,,63.87%
"CCN(CC)S(=O)(=O)c1ccc(C(=O)O)cc1 [ONC0004305, etebenecid]",% viability,,97.53%
"COc1ccccc1CC(=N)N1C[C@@H]2C(=O)CCC(c3ccccc3)(c3ccccc3)[C@@H]2C1 [ONC0001413, rp67580]",% viability,,48.12%
"COC(=O)c1cc(OC)c2c(c1-c1c(C(=O)OC)cc(OC)c3c1OCO3)OCO2 [ONC0003333, bifendate]",% viability,,41.54%
"CC1C[C@H]2[C@@H]3CCC4=CC(=O)C=C[C@]4(C)[C@@]3(Cl)[C@@H](O)C[C@]2(C)[C@@]1(O)C(=O)CO (stereo partly shown) [ONC0000301, beclomethasone]",% viability,,73.26%
"CC(C)(C)NC[C@H](O)COc1cccc2c1CCCC2=O [ONC0002946, levobunolol]",% viability,,70.13%
"O=c1[nH]cnc2c1ncn2[C@H]1CC[C@@H](CO)O1 [ONC0004781, didanosine videx]",% viability,,107%
"Cc1cccc(OCC(O)CNC(C)(C)C)c1C (stereo not shown) [ONC0002362, xibenolol]",% viability,,46.41%
"CCCCCCCCCCC(CO)CCCCCCCC (stereo not shown) [ONC0003687, 2octyldodecan1ol]",% viability,,64.53%
"NC(CC(F)C(=O)O)C(=O)O (stereo not shown) [ONC0003677, 4fluorodlglutamic acid]",% viability,,63.49%
"O=c1[nH]c(=O)c2[nH]c(=O)[nH]c2[nH]1 [ONC0003522, uricacid]",% viability,,130.7%
"O=C(O)c1ccc(OCCn2ccnc2)cc1 [ONC0003331, dazoxiben]",% viability,,112.5%
"C=CC(=O)[O-].[Na+] [ONC0002646, sodium acrylate]",% viability,,77.54%
"COc1cc(N2CCN(C(C)=O)CC2)ccc1Nc1ncc(Cl)c(Nc2ccc(N3CCN(C(C)=O)CC3)cc2OC)n1 [ONC0003574, krca0008]",% viability,,122%
"CCCN(CCC)CCc1ccc(OC)c(OCCc2ccccc2)c1 [ONC0000866, ne100]",% viability,,62.29%
"CC1(C)Oc2ccc(C#N)cc2[C@@H](N2CCCC2=O)[C@@H]1O.CC1(C)Oc2ccc(C#N)cc2[C@H](N2CCCC2=O)[C@H]1O [ONC0001708, levcromakalim]",% viability,,57.98%
"CC(C)(C)NC[C@@H](O)COc1cccc2c1CCCC2=O [ONC0002849, levobunolol]",% viability,,116.9%
"CCC(=O)O[C@@H](OP(=O)(CCCCc1ccccc1)CC(=O)N1C[C@H](C2CCCCC2)C[C@H]1C(=O)O)C(C)C (stereo partly shown) [ONC0005007, fosinopril sodium monopril]",% viability,,152.1%
"COc1ccccc1N1CCN(CCN2C(=O)CC3(CCCC3)CC2=O)CC1 [ONC0002563, bmy7378]",% viability,,52.22%
"O=C1OC2(c3cc(I)c(O)c(I)c3Oc3c2cc(I)c(O)c3I)c2c(Cl)c(Cl)c(Cl)c(Cl)c21 [ONC0002983, rosebengallactone]",% viability,[1],60.55%
"COc1ccc(CCO[C@@H]2CCCC[C@H]2N2CC[C@@H](O)C2)cc1OC [ONC0001796, vernakalant hydrochloride]",% viability,,98.02%
"CCOC(=O)CNC(=O)[C@@H]1CCCN1C(=O)Cc1ccccc1 [ONC0001144, omberacetam] (PhAc-Pro-Gly-OEt)",% viability,,45.25%
"N[C@@H]1C[C@H]1c1ccccc1 (racemic) [ONC0000562, tranylcypromine sulfate]",% viability,,104.4%
"CCN(CC)CCNC(=O)COc1ccc(OC)cc1 [ONC0000676, mefexamide hydrochloride]",% viability,,93.51%
"COC(=O)c1cc(OC)c2c(c1-c1c(CO)cc(OC)c3c1OCO3)OCO2 [ONC0002187, bicyclol]",% viability,,70.1%
"N=C(N)N=Nc1ccc(NNC(=N)S)cc1 [ONC0002980, ambazone]",% viability,,75.31%
"N[C@@H]1CON=C1O [ONC0000314, cycloserine d]",% viability,,88.4%
"COC(=O)c1ccccc1O [ONC0003750, methylsalicylate]",% viability,,102.4%
CC(=O)N1CCN(c2ccc(OCC3COC(Cn4ccnc4)(c4ccc(Cl)cc4Cl)O3)cc2)CC1 (stereo not shown) [Ketoconazole],% viability,,1.788%
"CC(C)N1CCN(c2ccc(OC[C@@H]3CO[C@@](Cn4cncn4)(c4ccc(Cl)cc4Cl)O3)cc2)CC1 [ONC0002390, terconazole]",% viability,,66.82%
"CC1(C)Oc2ccc(C#N)cc2[C@@H](OC2=CC(=O)CC2)[C@@H]1O [ONC0003452, pco 400]",% viability,,40.31%
CCCCC(CC)CNC(=N)NC(=N)NCCCCCCNC(=N)NC(=N)NCC(CC)CCCC (stereo not shown) [Alexidine dihydrochloride],% viability,,2.643%
"CN[C@@H](C)C(=O)N[C@H]1CCCC[C@H]2CCC(C(=O)N[C@@H](c3ccccc3)c3cn(CCCCc4ccc(CCCCn5cc([C@@H](NC(=O)[C@@H]6CC[C@@H]7CCCC[C@H](NC(=O)[C@H](C)NC)C(=O)N76)c6ccccc6)nn5)cc4)nn3)N2C1=O (stereo partly shown) [ONC0003931, sm164]",% viability,,63.69%
"CC1(C)[C@@H](O)CC[C@]2(C)[C@H]3C(=O)C=C4[C@@H]5C[C@@](C)(C(=O)O)CC[C@]5(C)CC[C@@]4(C)[C@]3(C)CC[C@@H]12 [ONC0003205, enoxolone]",% viability,,101.1%
CCC(C)n1ncn(-c2ccc(N3CCN(c4ccc(OCC5COC(Cn6cncn6)(c6ccc(Cl)cc6Cl)O5)cc4)CC3)cc2)c1=O (stereo not shown) [Itraconazole hydrochloride],% viability,,4.9%
"CC(NC(=O)CCc1nc(=O)c2ccccc2[nH]1)c1ccccc1 (stereo not shown) [ONC0005174, me0328]",% viability,,117.9%
"C[C@@H]1O[C@@]2(CS1)CN1CCC2CC1.C[C@H]1O[C@]2(CS1)CN1CCC2CC1.Cl [ONC0002680, cevimeline]",% viability,,67.14%
"CC(=O)OCC(=O)[C@@]12OC(C)(C)O[C@@H]1CC1C3C[C@H](F)C4=CC(=O)C=C[C@]4(C)[C@@]3(F)[C@@H](O)C[C@@]12C (stereo partly shown) [ONC0000518, fluocinonide]",% viability,,69.32%
"CCCCCCCCCCCCOS(=O)(=O)O [ONC0004120, dodecylsulfate]",% viability,[1],112%
"C[C@H](N[C@@H](CCc1ccccc1)C(=O)O)C(=O)N1CCC[C@H]1C(=O)O [ONC0003897, enalaprilat]",% viability,,70.49%
"COc1ccc(C2Sc3ccccc3N(CCN(C)C)C(=O)C2OC(C)=O)cc1 (stereo not shown) [ONC0005348, diltiazem hydrochloride]",% viability,,61.39%
